SMILES strings stand for the structures. About 1,700 (3.3%) of roughly 52,000 compounds were called active. Cut-off read from the data, not from the text of the source: active = survival mostly below about 52% (no sharp cut-off); inactive = mostly above about 56%. What follows is part of a selection rich in actives, with near analogues and random picks from the rest.

The experiment has as its system Wild type. Nature of the experiment: growth inhibition of S. aureus wild type versus tarO mutant, primary screen, teichoic acid synthesis inhibitors, RN4220, OD600 (AID 463173). To be noted: S. aureus RN4220 wild type/DeltatarO growth, OD600, 18 h, active compounds read low, screened at 18.75 µg/mL (by protocol).
As for `Cc1cc(C)cc(NC(=O)N2CCN(c3cc(-c4noc(C)n4)ccc3C)CC2)c1`, the survival was 76% (inactive).
The value for `Cc1noc(-c2ccc(-c3noc(-c4ccc(Cl)cc4)n3)cc2)n1` was 87% (inactive); that for `Cc1ccc2nc(Cl)c3cc(C(=O)NC4CCCCC4)sc3c2c1` was 76% (inactive).
Consider `CCOC(=O)c1scc(-c2ccc(C)cc2)c1S(=O)(=O)Nc1ccc(F)c(F)c1`, for which the survival was 72% (inactive).
With `Cc1c(CNC(C)CCc2ccccc2)c(C(=O)O)c(C)n1Cc1ccc(F)cc1` (stereo unspecified), the survival is 93% (inactive).
Under `Cc1ccc(-c2noc(CNC(=O)COc3cc(C)c(Br)c(C)c3)n2)cc1` stands 89% (inactive); under `CCN(CC)CCNC(=O)c1ccc(-n2c(-c3ccccc3)cc3c2CCCC3)cc1`, 2% (active); under `CCOC(=O)c1c(S(=O)(=O)N2CCC(C(=O)Nc3ccc(C)cn3)CC2)c(C)n(C)c1C`, 70% (inactive).
Consider `COC(=O)c1c(NC(=O)C(C)Oc2ccc(Cl)c(C)c2)sc(C)c1C` (stereo unspecified), for which the survival was 10% (active).
In the case of `CCOC(=O)c1c(SCC(=O)Nc2nc3ccc(C)cc3s2)nc(=O)[nH]c1C`, the survival is 81% (inactive).
The value for `COc1ccccc1C(=O)Nc1c(C(=O)N2CCN(c3ccccc3F)CC2)oc2ccccc12` was 101% (inactive); that for `Cc1nc2c(C(=O)NCc3ccccc3Cl)cnn2c(C)c1Cc1ccccc1` was 85% (inactive).
The value for `CCOC(=O)c1cnc2ccc(OCC)cc2c1N1CCN(c2ccccc2F)CC1` was -12% (active).
Under `COc1ccc(-c2nc(CSCC(=O)N3CCN(c4ccccc4)CC3)c(C)o2)cc1` stands 53% (inactive); under `CC1CCN(c2nc(-c3ccc(C(C)(C)C)cc3)nc3ccccc23)CC1`, 3% (active); under `Cc1cccc2cc(C#N)c(SCC(=O)NCC3CCCO3)nc12` (stereo unspecified), 103% (inactive).
For the compound `CCOC(=O)c1cnc2c(ccc3ccccc32)c1Nc1cccc(Cl)c1`, the survival was 23% (inactive).
The value for `O=C(Nc1ccc2oc(-c3cccnc3)nc2c1)c1ccc(-c2cccc(OC(F)(F)F)c2)o1` was 80% (inactive); that for `CCOc1ccc(OC(=O)c2c(-c3ccccc3Cl)noc2C)cc1` was 59% (inactive).
`Cc1ccc(C(=O)Nc2sc3c(c2C(=O)NCc2ccco2)CCC(C(C)(C)C)C3)cc1` (stereo unspecified): the survival was 70% (inactive).
With `Cc1cc(C)cc(OC(=O)c2cc(-c3ccc4c(c3)OCCO4)on2)c1`, the survival was -7% (active).
Under `Cc1ccc(Cl)cc1NC(=O)C(NS(=O)(=O)c1ccc2c(c1)CCC(=O)N2)c1ccccc1` (stereo unspecified) stands 70% (inactive); under `CCc1ccc(Nc2nnc(-c3cc4cc(OC)ccc4oc3=O)s2)cc1`, 138% (inactive); under `CC1=C(c2ccc(C)cc2)S(=O)(=O)N(Cc2ccc(C(=O)Nc3ccc(F)cc3C)cc2)C1=O`, 135% (inactive).
Under `COc1ccc(OCC(=O)Nc2ccc(-c3nc4cc(C)c(C)cc4o3)cc2)cc1` stands 77% (inactive); under `CC(=O)C1=C(c2ccc(Cl)cc2)N(C(C)=O)n2c(nnc2C2CCCCC2)S1`, 85% (inactive); under `Cc1cc(C(F)(F)F)nn1-c1nc(-c2ccccc2)cc(C(F)(F)F)n1`, 13% (active).
The value for `CNc1nc(OCC#N)nc(N2CCCCC2)n1` was 119% (inactive).
As to `COc1ccc(C2C(C(N)=O)=C(C)Nc3nc(CCCO)nn32)c(OC)c1` (stereo unspecified), the survival was 62% (inactive).
The value for `Cc1ccccc1C(=O)Nc1sc2c(c1C(=O)N1CCC(C)CC1)CCCC2` was 64% (inactive).
With `CCOCCc1nn2c(=O)cc(COC(=O)c3ccc4c(c3)OCO4)nc2s1`, the survival was 133% (inactive).
The value for `CC(Oc1ccc(F)cc1)C(=O)Nc1nc(-c2ccc(F)cc2)ns1` (stereo unspecified) was -1% (active); that for `COc1cc(Nc2nc(SCc3ccccc3Cl)nc3ccccc23)cc(OC)c1` was 95% (inactive); that for `c1ccc(CNc2nnnn2-c2ccccc2)cc1` was 106% (inactive).
The value for `CSc1ccc(CCNC(=O)CCc2c(C)nc3cc(-c4ccccc4)nn3c2C)cc1` was 86% (inactive).
With `Cc1ccc(Cn2c(=O)n(Cc3ccccc3Cl)c(=O)c3ccccc32)cc1`, the survival is 56% (inactive).
The value for `CCn1c(COc2ccccc2)nnc1SCC(=O)CC(=O)Nc1ccccc1OC` was 100% (inactive).
Under `COc1ccc(CNC(=O)C2CCN(S(=O)(=O)c3c(C)noc3/C=C/c3ccccc3F)CC2)cc1` stands 94% (inactive); under `Cc1cc(C)c(S(=O)(=O)N2CCN(Cc3ccc4c(c3)OCO4)CC2)cc1C`, 9% (active); under `CC1=CC(C)(C)Nc2ccc(OC(=O)c3ccco3)cc21`, 125% (inactive).
Under `COc1ccc(-c2nnc(SCC#N)o2)cc1` stands 106% (inactive).
As for `CN(C(=O)CCc1nc(-c2ccccc2F)no1)c1ccc(Cl)cc1`, the survival is 68% (inactive).
Under `CCOc1ccc(NC(=O)Cn2c(=O)n(Cc3ccc(C(=O)NCc4ccc5c(c4)OCO5)cc3)c(=O)c3ccccc32)cc1` stands 98% (inactive).
With `Cc1cc(C(=O)c2cccs2)c(N)s1`, the survival was 90% (inactive).
Regarding `CC(NC(=O)C(=O)Nc1c2c(nn1-c1ccc(F)cc1)CSC2)c1ccccc1` (stereo unspecified), the survival was -4% (active).
The value for `Cc1nc(-c2ccccc2)sc1-c1ccc(SCC(=O)Nc2cccc(C(F)(F)F)c2)nn1` was 67% (inactive); that for `Cc1oc(-c2cccc(Cl)c2)nc1CN1CCC(C(=O)NCCc2ccc(Cl)cc2)CC1` was 88% (inactive).
As to `COc1cc(OC)c(NC(=O)CC(c2cccs2)N2Cc3ccccc3C2=O)cc1Cl` (stereo unspecified), the survival was 101% (inactive).
Under `CCOc1ccccc1N1CC(c2nc3ccccc3n2CCCCOc2cc(C)ccc2C)CC1=O` (stereo unspecified) stands 43% (inactive).
In the case of `COc1ccc(NC(=O)C(C)Sc2cc(-c3ccccc3)nc(C)n2)cc1Cl` (stereo unspecified), the survival was 81% (inactive).
For `O=C(CSc1nc(=O)n(Cc2ccco2)c2c1CCC2)NCc1ccccc1`, the survival is 72% (inactive).
Under `Cc1cccc(OCC(=O)N(Cc2ccccc2)c2ccccn2)c1` stands 87% (inactive).
Under `COc1cccc(CNC(=O)c2cc3c(s2)-c2ccccc2OC3)c1` stands 65% (inactive); under `COc1cccc(CNC(=O)CCS(=O)(=O)c2ccc3c(c2)CC(C)N3C(=O)C2CC2)c1` (stereo unspecified), -3% (active); under `CN(C)c1ccc(C(CNS(=O)(=O)c2ccc(Br)cc2)N2CCCC2)cc1` (stereo unspecified), 68% (inactive).
The value for `Clc1cccc(N2CCN(c3ncnc4c3nc3n4CCCC3)CC2)c1` was 117% (inactive).
As for `CCOC(=O)c1c(Nc2ccc(C)cc2)nnc(-c2ccccc2)c1-c1ccccc1`, the survival was 2% (active).
Under `CCN(C(=O)c1cc2cc3ccc(OC)cc3nc2o1)c1cccc(C)c1` stands 0% (active).
The value for `CCn1c(CCNC(=O)C2CCCO2)nnc1SC` (stereo unspecified) was 94% (inactive); that for `CCOc1ccccc1N(CC)C(=O)c1cc2ccc3cccnc3c2[nH]1` was 74% (inactive); that for `CCCOc1ccc(-c2nc(N3CCCCC3)c3ccccc3n2)cc1` was 0% (active).
Under `O=C(CSc1ncc2c(n1)-c1ccc(Cl)cc1N(Cc1ccccc1)S2(=O)=O)Nc1ccc(F)c(F)c1` stands 129% (inactive); under `O=C(NCc1ccco1)c1ccc(COCC(F)(F)C(F)F)cc1`, 98% (inactive).
For `Cc1c(NC(=O)C(C)(C)Oc2ccc(Cl)cc2)cccc1-c1nc2ncccc2o1`, the survival was -3% (active).
As to `COc1ccc(N2CCN(C(=O)CNS(=O)(=O)c3ccc(Br)s3)CC2)cc1`, the survival was 61% (inactive).
Under `Cc1cn2c(=O)c(S(=O)(=O)NCCc3ccc(Cl)cc3)c(C)nc2s1` stands 88% (inactive).
Consider `O=C(Nc1ccccc1F)C(Cc1ccccc1)n1cccc1` (stereo unspecified), for which the survival is 85% (inactive).
On to `COc1ccc(NC(=O)Cn2c(=O)n(-c3cccc(C)c3)c(=O)c3c2c2cc(C)ccc2n3C)cc1Cl`, for which the survival was 86% (inactive).
Take `Cc1ccc(-n2nc(-c3ccccc3)c3cnc4cc5c(cc4c32)OCO5)cc1C`: the survival was 110% (inactive).
The value for `COc1ccc(-c2cc(C(F)(F)F)nc(NCc3ccccc3)n2)cc1OC` was 66% (inactive); that for `CCOC(=O)Cn1nc(N2CCN(c3ccc(F)cc3)CC2)ccc1=O` was 73% (inactive); that for `COC(=O)C1(c2ccccc2)NC(c2ccc(O)cc2)C2C(=O)N(c3ccc4c(c3)OCCO4)C(=O)C21` (stereo unspecified) was 106% (inactive).
The value for `CC(=O)c1ccc(NC(=O)CC2Nc3cc(C)c(C)cc3NC2=O)cc1` (stereo unspecified) was 78% (inactive); that for `Cc1ccc(N2CCN(S(=O)(=O)c3ccc(F)c(C(=O)Nc4ccc(Cl)cc4Cl)c3)CC2C)cc1` (stereo unspecified) was -6% (active).
Under `COc1ccc(Cl)cc1NCc1nnc2n1CCCCC2` stands 0% (active); under `CCc1ccccc1NC(=O)CN1C(=O)CCSc2ccc(S(=O)(=O)N3CCCC3)cc21`, 124% (inactive); under `CCOc1ccc(CCNC(=O)C2CCN(Cc3nc(-c4ccccc4C)oc3C)CC2)cc1OCC`, 81% (inactive).
On to `CCOC(=O)c1cccc(NC(=O)c2cc3c(-c4cccc(OC)c4)nn(C)c3s2)c1`, for which the survival was 65% (inactive).
The value for `O=C(CSc1nc2c([nH]c3ccccc32)c(=O)n1-c1ccccc1)N1CCc2ccccc21` was 73% (inactive); that for `Cc1ccc(N2CCN(C(=O)c3cn(C)c4ccc(S(=O)(=O)N5CCCC5)cc4c3=O)CC2C)cc1` (stereo unspecified) was 134% (inactive).
In the case of `CC(C)CNS(=O)(=O)c1ccc(S(=O)(=O)N2CCCN(Cc3ccccc3)C2)cc1`, the survival was 97% (inactive).
`COc1ccc(C2=NS(=O)(=O)N(C)C(C(=O)Nc3ccc(OC(F)(F)F)cc3)=C2)cc1`: the survival is 55% (inactive).
`Cc1cc([N+](=O)[O-])ccc1NC(c1nnc(-c2ccccc2)o1)c1ccccc1F` (stereo unspecified): the survival is 99% (inactive).
The value for `CCN(CC)S(=O)(=O)c1ccc(S(=O)(=O)NCc2ccc3c(c2)OCO3)cc1` was 108% (inactive); that for `COc1cccc(CNC(=O)CCC(=O)N2CC3CCCN3c3ccccc32)c1` (stereo unspecified) was 65% (inactive); that for `COc1ccc(C(=O)NCCn2cc(SCc3cccc(F)c3)c3ccccc32)cc1OC` was 68% (inactive).
On to `CCN(c1ccccc1)S(=O)(=O)c1ccc(NC(=O)c2nc(S(C)(=O)=O)ncc2Cl)cc1`, for which the survival is 0% (active).
Under `O=C(Nc1cccc(C(F)(F)F)c1)Nc1ccc2snnc2c1` stands 29% (active).
With `Cc1ccc(CNc2ncnc3c2cnn3-c2ccc(C)cc2C)cc1`, the survival is 73% (inactive).
As for `CCOc1ccc(NC(=O)C(CC)n2c(=O)c(-c3ccccc3NC(C)=O)nc3ccccc32)cc1` (stereo unspecified), the survival is 64% (inactive).
Turning to `O=C1CCCC2=C1C(c1ccc3c(c1)OCO3)c1c([nH]c(=O)[nH]c1=O)N2` (stereo unspecified), the survival is 111% (inactive).

The values above are taken from PubChem BioAssay AID463173 (ICCB-Longwood Screening Facility, Harvard Medical School, 2010).
